This is an account of results in paper PMC9911399, “Two distinct binding modes provide the RNA-binding protein RbFox with extraordinary sequence specificity”.

T1: RBFOX1 RRM (Homo sapiens, UniProt Q9NWB1 109-208)
T1 sequence: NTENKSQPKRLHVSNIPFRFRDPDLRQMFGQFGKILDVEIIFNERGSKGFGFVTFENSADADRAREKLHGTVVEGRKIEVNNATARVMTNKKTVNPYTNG

B1: UAACAUU (DNA:RNA)
RNA: GGGAGACCGGAAUUCAGAUUGUCCUAACAUUUUAAAUCCCGUCGUAGCCACCA
DNA 1: CAATCTGAATTCCGGTCTCCC
DNA 2: TGGTGGCTACGACGGGATT
B2: UACAGUC (DNA:RNA)
RNA: B1 RNA with A27C, C28A, A29G, U31C
DNA 1: CAATCTGAATTCCGGTCTCCC
DNA 2: TGGTGGCTACGACGGGATT
B3: AGCAGAA (DNA:RNA)
RNA: GGGAGACCGGAAUUCAGAUUGUCCAGCAGAAUUAAAUCCCGUCGUAGCCACCA
DNA 1: CAATCTGAATTCCGGTCTCCC
DNA 2: TGGTGGCTACGACGGGATT
B4: GCAUAAU (DNA:RNA)
RNA: B1 RNA with U25G, A26C, C28U, U30A
DNA 1: CAATCTGAATTCCGGTCTCCC
DNA 2: TGGTGGCTACGACGGGATT
B5: GCAUGGA (DNA:RNA)
RNA: B3 RNA with A25G, G26C, C27A, A28U, A30G
DNA 1: CAATCTGAATTCCGGTCTCCC
DNA 2: TGGTGGCTACGACGGGATT
B6: GGCAUAA (DNA:RNA)
RNA: B3 RNA with A25G, G29U
DNA 1: CAATCTGAATTCCGGTCTCCC
DNA 2: TGGTGGCTACGACGGGATT
B7: GGAUGGA (DNA:RNA)
RNA: B3 RNA with A25G, C27A, A28U, A30G
DNA 1: CAATCTGAATTCCGGTCTCCC
DNA 2: TGGTGGCTACGACGGGATT
B8: GCAUGAC (DNA:RNA)
RNA: B3 RNA with A25G, G26C, C27A, A28U, A31C
DNA 1: CAATCTGAATTCCGGTCTCCC
DNA 2: TGGTGGCTACGACGGGATT
B9: GCAUUCA (DNA:RNA)
RNA: B3 RNA with A25G, G26C, C27A, A28U, G29U, A30C
DNA 1: CAATCTGAATTCCGGTCTCCC
DNA 2: TGGTGGCTACGACGGGATT
B10: GCAUGAU (DNA:RNA)
RNA: B3 RNA with A25G, G26C, C27A, A28U, A31U
DNA 1: CAATCTGAATTCCGGTCTCCC
DNA 2: TGGTGGCTACGACGGGATT
B11: GGAUGAC (DNA:RNA)
RNA: B3 RNA with A25G, C27A, A28U, A31C
DNA 1: CAATCTGAATTCCGGTCTCCC
DNA 2: TGGTGGCTACGACGGGATT
B12: GGCAUGA (DNA:RNA)
RNA: B3 RNA with A25G, G29U, A30G
DNA 1: CAATCTGAATTCCGGTCTCCC
DNA 2: TGGTGGCTACGACGGGATT
B13: GCAUUUU (DNA:RNA)
RNA: B1 RNA with U25G, A26C, C28U, A29U
DNA 1: CAATCTGAATTCCGGTCTCCC
DNA 2: TGGTGGCTACGACGGGATT
B14: GUAUGAC (DNA:RNA)
RNA: B3 RNA with A25G, G26U, C27A, A28U, A31C
DNA 1: CAATCTGAATTCCGGTCTCCC
DNA 2: TGGTGGCTACGACGGGATT
B15: GUCAUGA (DNA:RNA)
RNA: B3 RNA with A25G, G26U, G29U, A30G
DNA 1: CAATCTGAATTCCGGTCTCCC
DNA 2: TGGTGGCTACGACGGGATT
B16: CCUUGGG (DNA:RNA)
RNA: B3 RNA with A25C, G26C, C27U, A28U, A30G, A31G
DNA 1: CAATCTGAATTCCGGTCTCCC
DNA 2: TGGTGGCTACGACGGGATT
B17: CGCCUAC (DNA:RNA)
RNA: B3 RNA with A25C, A28C, G29U, A31C
DNA 1: CAATCTGAATTCCGGTCTCCC
DNA 2: TGGTGGCTACGACGGGATT
B18: AUGAUGU (DNA:RNA)
RNA: B3 RNA with G26U, C27G, G29U, A30G, A31U
DNA 1: CAATCTGAATTCCGGTCTCCC
DNA 2: TGGTGGCTACGACGGGATT
B19: GCAUAGA (DNA:RNA)
RNA: B1 RNA with U25G, A26C, C28U, U30G, U31A
DNA 1: CAATCTGAATTCCGGTCTCCC
DNA 2: TGGTGGCTACGACGGGATT
B20: GCAUGUA (DNA:RNA)
RNA: B3 RNA with A25G, G26C, C27A, A28U, A30U
DNA 1: CAATCTGAATTCCGGTCTCCC
DNA 2: TGGTGGCTACGACGGGATT
B21: GGAUGAG (DNA:RNA)
RNA: B3 RNA with A25G, C27A, A28U, A31G
DNA 1: CAATCTGAATTCCGGTCTCCC
DNA 2: TGGTGGCTACGACGGGATT
B22: GCAUAAA (DNA:RNA)
RNA: B3 RNA with A25G, G26C, C27A, A28U, G29A
DNA 1: CAATCTGAATTCCGGTCTCCC
DNA 2: TGGTGGCTACGACGGGATT
B23: GCAUGAG (DNA:RNA)
RNA: B3 RNA with A25G, G26C, C27A, A28U, A31G
DNA 1: CAATCTGAATTCCGGTCTCCC
DNA 2: TGGTGGCTACGACGGGATT
B24: GUAUGAG (DNA:RNA)
RNA: B3 RNA with A25G, G26U, C27A, A28U, A31G
DNA 1: CAATCTGAATTCCGGTCTCCC
DNA 2: TGGTGGCTACGACGGGATT
B25: GCAUAUA (DNA:RNA)
RNA: B1 RNA with U25G, A26C, C28U, U31A
DNA 1: CAATCTGAATTCCGGTCTCCC
DNA 2: TGGTGGCTACGACGGGATT
B26: GUAUGUA (DNA:RNA)
RNA: B3 RNA with A25G, G26U, C27A, A28U, A30U
DNA 1: CAATCTGAATTCCGGTCTCCC
DNA 2: TGGTGGCTACGACGGGATT
B27: GCAUGAA (DNA:RNA)
RNA: B3 RNA with A25G, G26C, C27A, A28U
DNA 1: CAATCTGAATTCCGGTCTCCC
DNA 2: TGGTGGCTACGACGGGATT
B28: CGCAUGA (DNA:RNA)
RNA: B3 RNA with A25C, G29U, A30G
DNA 1: CAATCTGAATTCCGGTCTCCC
DNA 2: TGGTGGCTACGACGGGATT
B29: GCCAUGA (DNA:RNA)
RNA: B3 RNA with A25G, G26C, G29U, A30G
DNA 1: CAATCTGAATTCCGGTCTCCC
DNA 2: TGGTGGCTACGACGGGATT
B30: GCAUUGA (DNA:RNA)
RNA: B3 RNA with A25G, G26C, C27A, A28U, G29U, A30G
DNA 1: CAATCTGAATTCCGGTCTCCC
DNA 2: TGGTGGCTACGACGGGATT
B31: AAUAAUA (DNA:RNA)
RNA: B3 RNA with G26A, C27U, G29A, A30U
DNA 1: CAATCTGAATTCCGGTCTCCC
DNA 2: TGGTGGCTACGACGGGATT

Changes are numbered by the printed parent chain; changes in the protein carry UniProt numbers. Over roughly 16,000 sequences, “ka relative to ugcaugu” has its median near 0.0091; the highest 2% begin near 0.032. The full list was thinned out, with the highest values kept by preference.

The target in this assay is T1, RBFOX1 RRM. The experiment in a line: EMSA; HiTS-Eq, 1 nM pool, 10 min; buffer printed only for the single-RNA assays: 10 mM Tris pH 7.5, 150 mM NaCl, 3.4 mM EDTA, 0.001% NP-40, 30 C. As to conditions: tags: His6 N-terminal (pET28a); label: 5' 32P. The method in brief: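 Purified RbFox RRM, wild type or mutant, was incubated for 10 min in 50 µL with 1 nM of a 5′-radiolabelled RNA pool carrying 7 randomized nucleotides, whose flanks were annealed to DNA oligonucleotides, over a series of increasing protein concentrations. Unbound RNA was resolved on 8% native PAGE, cut out, reverse-transcribed, barcoded by PCR and sequenced on an Illumina HiSeq 2500. Relative association constants were derived from changes in read counts for each RNA species versus the control reaction and normalised to the cognate motif.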
For the molecule B1, the binding signal is 0.00574 KA relative to UGCAUGU.
B2: the binding signal is 0.00675 KA relative to UGCAUGU.
Regarding B3, the binding signal is 0.00732 KA relative to UGCAUGU.
For B4, the binding signal was 0.00163 KA relative to UGCAUGU.
Turning to B5, the binding signal is 0.0333 KA relative to UGCAUGU.
On to B6, for which the binding signal was 0.00272 KA relative to UGCAUGU.
B7: the binding signal is 0.0107 KA relative to UGCAUGU.
For the molecule B8, the binding signal was 0.599 KA relative to UGCAUGU.
In the case of B9, the binding signal is 0.00789 KA relative to UGCAUGU.
Turning to B10, the binding signal is 0.626 KA relative to UGCAUGU.
Turning to B11, the binding signal is 0.015 KA relative to UGCAUGU.
Take B12: the binding signal was 0.156 KA relative to UGCAUGU.
Regarding B13, the binding signal is 0.0088 KA relative to UGCAUGU.
On to B14, for which the binding signal was 0.0127 KA relative to UGCAUGU.
For the molecule B15, the binding signal was 0.0126 KA relative to UGCAUGU.
Consider B16, for which the binding signal was 0.00389 KA relative to UGCAUGU.
For B17, the binding signal was 0.00556 KA relative to UGCAUGU.
The value for B18 was 0.0132 KA relative to UGCAUGU; that for B19 was 0.0137 KA relative to UGCAUGU; that for B20 was 0.473 KA relative to UGCAUGU.
To B21 belongs 0.0205 KA relative to UGCAUGU; to B22, 0.00438 KA relative to UGCAUGU; to B23, 0.684 KA relative to UGCAUGU.
Take B24: the binding signal was 0.0141 KA relative to UGCAUGU.
As to B25, the binding signal was 0.0014 KA relative to UGCAUGU.
The value for B26 was 0.0125 KA relative to UGCAUGU; that for B27 was 0.594 KA relative to UGCAUGU; that for B28 was 0.67 KA relative to UGCAUGU.
In the case of B29, the binding signal is 0.0124 KA relative to UGCAUGU.
In the case of B30, the binding signal is 0.0124 KA relative to UGCAUGU.
On to B31, for which the binding signal is 0.000771 KA relative to UGCAUGU.
